Pf apPOL inh – Pf-apPOL inhibitors, biochemical, fluorescence; AID 1794808, 2022; 210,000 compounds, 0.25% hits; Plasmodium falciparum apicoplast DNA polymerase (apPOL); Recombinant Pf-apPOL, molecular beacon fluorescence, 1.5 h; inhibition, % at 10 µM
mHTT CaM bind – mutant huntingtin-calmodulin interaction inhibitors – biochemical, AlphaScreen, primary screen | 190,000 compounds, 3.6% hits | inhibition, % at 15 µM | AlphaScreen His-mHTT/GST-CaM binding, luminescence;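 further: 0% = both proteins with DMSO and 100% = one protein alone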
Starred values were filed as active, the others as inactive; i = inactive; / = not tested or not shown; + = active, no number. Most compounds without a hit are left out; they make up all but 3.5% or so of the library. No stated cut-off is given here; in the data, active means inhibition above about 50%; inactive means the rest.

SMILES | Pf apPOL inh | mHTT CaM bind
CC1CCN(C(=O)C2c3ccccc3CCN2CC(=O)Nc2cccc(Cl)c2)CC1 (stereo unspecified) | 0.0 | 59.5*
COc1ccc(-c2csc(Nc3ccccc3OC)n2)cc1F | 10.8 | 42.7
COc1cc(C2CC(=O)Nc3n[nH]c(C)c32)ccc1OCc1cccc(Cl)c1 (stereo unspecified) | -0.3 | 55.5*
COc1cccc(C=C2SC(=S)N(C(CC(=O)O)C(=O)O)C2=O)c1 (stereo unspecified) | -11.1 | 1.5
Cc1ccc(-c2csc(=Nc3cccc(Cl)c3)n2CCO)cc1 | -3.6 | 93.0*
COc1cc(C(=O)N2CCC(n3cnc4ccccc43)CC2)ccc1C | -6.9 | 12.5
CCCC1CCC2(CCCN2CCOC(=S)Nc2cccc(Cl)c2)CC1 (stereo unspecified) | -3.7 | 27.8
COc1cc(Br)cc2c1OC1(C)CC2NC(=O)N1c1ccccc1F (stereo unspecified) | 1.5 | -3.3
O=C(c1ccc(Cl)cc1)N1CCCC2(CC(c3ccccc3)=CO2)C1 (stereo unspecified) | -8.5 | 90.9*
O=C(Nc1ncccn1)c1c(O)c2cccc3c2n(c1=O)CCC3 | -6.5 | 56.0*
O=C(NCc1ccccc1)N1CCC(CCOc2ccncc2)CC1 | -9.3 | -2.0
N#CC1=C(N)Oc2n[nH]c(-c3ccccc3)c2C1c1ccccc1Cl (stereo unspecified) | -4.7 | 9.0
N#CC1=C(S)N[C@H](c2cccnc2)[C@@](C#N)(C(N)=S)[C@H]1c1cccnc1 | / | 30.6
CC1CCCN(C(=O)COc2ccc(Cl)cc2)C1 (stereo unspecified) | -4.7 | -8.9
COCCNC(=O)c1ccc(-c2noc(C3CCN(C(=O)c4ccccc4C)CC3)n2)cc1 | -3.9 | 17.4
O=C(Nc1ccc2c(c1)OCO2)C1CCN(c2cc(N3CCSCC3)ncn2)CC1 | -6.0 | 47.6
CC(C)Nc1ccc(-c2nc(-c3cccc(F)c3)no2)cn1 | -1.5 | -8.9
C=C(C)C1CC=C(CNc2ccc(OC)c(OC)c2)CC1 (stereo unspecified) | -6.4 | 86.1*
O=C(/C=C/c1ccccc1)Nc1c2c(nn1-c1ccc([N+](=O)[O-])cc1)CSC2 | -9.5 | 56.0*
COc1ccc(C2CCCN2C(=O)c2c(C)noc2C)cc1 (stereo unspecified) | -3.3 | 2.6
COc1cc([N+](=O)[O-])cc2c1NC(c1cccc(Cl)c1Cl)C1CC=CC21 (stereo unspecified) | 6.7 | 16.0
CC1=NOC(=O)/C1=C/c1ccccc1OCc1cccc(Cl)c1 | -2.0 | 55.0*
c1ccc(-c2nc(-c3ccc(-c4csnn4)cc3)no2)cc1 | 4.2 | /
Cc1nc(C(=O)NCc2ccc(N3CCCCC3)cc2)c(C)n1C1CCN(C)CC1 | -6.7 | 44.2
CC1=CC(=O)C(C(C)C)=C/C1=N\Oc1c([N+](=O)[O-])cc(Cl)cc1[N+](=O)[O-] | -0.3 | +
SMILES | Pf apPOL inh | mHTT CaM bind
Fc1cccc2c1NC(c1ccc(Br)cc1)C1CC=CC21 (stereo unspecified) | 3.8 | 40.0
Cc1cc(O)c(CN2CCN(C)CC2)c2c1C(=O)C(=Cc1ccccc1)O2 | -1.6 | 3.3
O=C(NCCCSCc1ccc(F)cc1)c1ccc(Cl)cc1 | 12.0 | /
COc1ccccc1C(NC(=O)C(C)C)c1cc(Cl)c2cccnc2c1O (stereo unspecified) | -7.9 | 48.0
COc1ccccc1N=Cc1c(C)[nH]n(-c2ccccc2)c1=O | -5.1 | 41.0
Cc1ccc(C(=O)N2CCC(COc3ccccc3C(=O)N3CCCC3)CC2)cc1 | -7.0 | 3.3
O=[N+]([O-])c1ccccc1C1Oc2ccccc2C2CC(c3cccs3)=NN21 (stereo unspecified) | -6.9 | 20.0
O=C(Cc1csc(NC(=O)c2cccs2)n1)NCCn1ncccc1=O | -11.3 | -13.4
O=C(Nc1cccc(F)c1)N1CCc2c(nc3cc(-c4ccccc4Cl)[nH]n3c2=O)C1 | 0.1 | 72.7*
Cc1ccc2oc(-c3cc(N)ccc3O)nc2c1 | -10.0 | 34.5
O=C(Nc1ccc(F)cc1)C1(S(=O)(=O)c2ccc(Cl)cc2)CC1 | -0.7 | -6.0
O=C(Cc1ccccc1)Nc1ncc(S(=O)(=O)c2ccc([N+](=O)[O-])cc2)s1 | -3.5 | 0.6
CCOc1ccc(CNC(=O)c2cc(NC(C)=O)cc3nc(C)ccc23)cc1 | 6.6 | 17.9
COc1cc(C2Nc3c(C)cccc3C3C=CCC32)cc(Br)c1OC (stereo unspecified) | -1.6 | 0.0
COc1ccc(-c2nnc(NC(=O)Nc3cccc(Cl)c3)s2)cc1OC | -0.2 | 6.0
COc1ccc(NC(=O)N2CCc3[nH]cnc3C2c2ccccn2)cc1OC (stereo unspecified) | -7.0 | 90.9*
Cc1ccc(C2=NOC(C(=O)NCC(=O)NC(C)C)C2)cc1 (stereo unspecified) | -0.5 | -4.6
CC(C)(C)C1=CC(=Cc2cc(C(C)(C)C)c(O)c(C(C)(C)C)c2)C=C(C(C)(C)C)C1=O | / | 18.5
COc1cc(/C=C2/SC(=O)N(C)C2=O)cc(Br)c1OCC(=O)O | -2.1 | 1.0
O=[N+]([O-])c1ccc(S(=O)(=O)N2CCN(c3ccccn3)CC2)cc1 | -1.1 | -0.3
CCOc1ccccc1NC(=O)C1c2cc(OC)c(OC)cc2C(=O)N2CCc3ccccc3C12 (stereo unspecified) | -3.3 | 54.0*
Nc1nnc(SCC(=O)Nc2cccc([N+](=O)[O-])c2)s1 | -8.8 | -3.2
O=C1CCCC2=C1C(c1ccc(Br)cc1)n1nc(-c3ccco3)nc1N2 (stereo unspecified) | 0.9 | 84.2*
CCCC1(CO)CCCN1C(=O)c1ccc2[nH]ccc2c1 (stereo unspecified) | -4.6 | -1.2
CCOc1ccc(C(=O)N2CCc3c(c(C(=O)NCc4ccccc4)nn3C)C2)cc1 | -11.3 | -16.8
SMILES | Pf apPOL inh | mHTT CaM bind
CC1Cc2ccccc2N1C(=O)c1ccc(Cl)cc1 (stereo unspecified) | 2.2 | -39.4
O=C1CCCCCN1SSN1CCCCCC1=O | 2.7 | 4.0
Cc1ccc(CN2CCC(C(=O)N(CCc3ccccc3)Cc3ccccc3)CC2)o1 | 0.9 | 58.0*
CC(C)C(=O)Nc1cccnc1N1CCCC1 | -1.5 | -4.7
CC1=C(C(=O)Nc2ccc(C)c(Cl)c2)C(c2ccccc2Cl)NC(=O)N1 (stereo unspecified) | -4.0 | 90.0*
O=C1S/C(=C\c2ccccc2F)C(=O)N1CNc1cccc([N+](=O)[O-])c1 | -2.3 | -2.0
COc1ccc(C2=NC3(CCCCC3)N(CC(=O)Nc3ccc(F)cc3)C2=O)cc1 | -7.4 | 66.3*
Fc1cc(F)cc(CN2CCn3cnnc3C2)c1 | -2.4 | 5.0
O=C(C1CCN(Cc2ccccc2O)CC1)N(CCc1ccccc1)Cc1ccccc1 | 1.9 | 17.4
CC1=NOC(=O)/C1=C/c1ccccc1OCc1ccccc1F | -0.7 | 20.0
Cc1cccc(-c2noc(-c3ccc(NCc4ccc(F)cc4)nc3)n2)c1 | 2.6 | -2.8
CCC(=O)NC(c1ccccc1)c1cc([N+](=O)[O-])c2cccnc2c1O (stereo unspecified) | 0.7 | 100.0*
COc1ccc(-c2csc(=Nc3ccccc3)n2CCO)cc1F | -2.6 | 53.0*
O=C(Nc1ccccc1)c1cc(S(=O)(=O)NCC23CC4CC(CC(C4)C2)C3)ccc1Cl | -2.8 | 7.0
CS(=O)(=O)N1CCN(c2ccc([N+](=O)[O-])c(NCc3ccc(Cl)cc3)c2)CC1 | -6.1 | 56.4*
Cc1sc2ccn(Cc3ccc(F)cc3)c(=O)c2c1C(=O)N1CCC(C)CC1 | -4.9 | 80.3*
COc1ccccc1N1CCN(C2CCN(Cc3cccc(C)c3)CC2)CC1 | -5.5 | 1.0
O=C1C(Nc2cccc(C(F)(F)F)c2)=C(N2CCCCC2)C(=O)c2ccccc21 | -0.3 | 99.0*
Cc1cc(NS(=O)(=O)c2ccc(NC(=O)C(Cl)(Cl)Cl)cc2)nc(C)n1 | 86.3* | -4.8
O=C(CCSc1ccccc1)N1CCN(CC(F)(F)F)CC1 | -5.2 | 2.7
